# High-throughput results (PubChem BioAssay)
# A selection: hits, their analogues and other compounds. The true share with any hit is near 3.4%.
# MITF inh – blocks human microphthalmia-associated transcription factor; AlphaScreen MITF homodimerization, bead proximity signal; 0.91% of 650,000 active; inhibition, % at 2.6 µM; O75030; AID 1259374; in the data active = inhibition above about 50%;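 note: 0% = vehicle wells with protein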
# TEAD-YAP block – TEAD-YAP interaction inhibition | HEK-TIYL cells, TEAD-Gal4/YAP UAS-luciferase luminescence | 1.4% of 640,000 active | inhibition, % at 9.12 µM; in the data active = inhibition above about 32%;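 note: 0% = median of test compound wells and 100% = reference inhibitor wells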
# GPR151 activ – activators of human GPR151; Q8TDV0; PathHunter beta-arrestin GPR151 cells, luminescence; activation, % at 11.2 µM; 1% of 650,000 active; AID 1508602; in the data active = activation above about 4.9%;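 note: 0% = median of compound wells and 100% = cells with positive control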
# Target sequence (Q8TDV0 whole entry, looked up): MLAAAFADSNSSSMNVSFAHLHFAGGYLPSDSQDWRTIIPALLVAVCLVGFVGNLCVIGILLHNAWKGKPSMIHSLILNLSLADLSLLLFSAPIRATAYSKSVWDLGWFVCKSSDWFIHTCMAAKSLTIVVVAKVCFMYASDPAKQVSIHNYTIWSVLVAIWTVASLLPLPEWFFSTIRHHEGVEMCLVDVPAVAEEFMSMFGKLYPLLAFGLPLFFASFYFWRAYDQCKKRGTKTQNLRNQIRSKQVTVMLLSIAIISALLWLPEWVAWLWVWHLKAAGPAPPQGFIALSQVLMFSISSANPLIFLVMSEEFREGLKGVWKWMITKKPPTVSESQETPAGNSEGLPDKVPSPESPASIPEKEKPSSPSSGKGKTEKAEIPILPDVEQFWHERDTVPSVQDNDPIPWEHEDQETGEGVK
# FBW7 activator – activators of human E3 ligase FBW7 | 0.13% of 650,000 active | AlphaScreen FBW7–phospho-cyclin E peptide binding, activator screen | normalized activity (activation), % at 26.1 µM; in the data active = normalized activity above about 1.9%;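 note: purified mutant Fbw7 with reduced substrate affinity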
# * hit, by the source's call.
SMILES,MITF inh,TEAD-YAP block,GPR151 activ,FBW7 activator
CCOC(=O)C1Nc2c(ccc(C(=O)O)c2C)C2C=CCC12 (configuration not stated),66*,13,1,-1
COc1cc(Nc2nc(Nc3cccc(N(C)C)c3)ncc2C)cc(OC)c1OC,11,54*,-1,0
CC(=O)N1CCN(Cc2ccc3c(c2)CN(Cc2ccc(Cl)cc2)CCO3)CC1,6,47*,0,0
COCCn1c(C)cc(C(=O)CSc2nnc(C)s2)c1C,-2,70*,-6,0
COc1ccc(-c2cc3c(nn2)Nc2ccccc2S3)cc1,8,86*,-4,1
CCOC(=O)c1c(NC(N)=S)sc2c1CCCC2,20,6,-1,0
O=C(Nc1cccc(Cl)c1Cl)c1ccc(S(=O)(=O)N2CCc3ccccc3C2)cc1,8,-6,-1,0
C/C(=N\NC(=O)c1cc(-c2c(C)nn(-c3ccccc3)c2C)n[nH]1)c1ccccc1O,7,44*,4,0
CCOC(=O)c1c(-c2ccccc2)oc2ccc(OC(=O)C(C)(C)C)cc12,1,-10,-1,1
CCOC(=O)c1c(-c2cccs2)csc1/N=C/C1C(=O)NC(=S)NC1=O,20,-5,1,0
COc1ccc(OC)c(C2C(C#N)=C(N)Oc3c2ccc2ccccc32)c1 (configuration not stated),5,51*,-2,0
CCN1/C(=C/c2cccc[n+]2C)C=Cc2ccc(C)cc21,9,75*,2,1
O=C(Nc1ccc2c(c1)OCO2)c1ccnc(Nc2ccc3ncccc3c2)c1,3,-3,4,0
CCOc1ccc(/C=C/C(=O)Nc2ccccc2)cc1,2,51*,-9,0
CC1Cc2ccccc2N1c1ncnc(N)c1[N+](=O)[O-] (configuration not stated),19,81*,-2,0
c1ccc(N2CCN(c3nc(Nc4ccc(N5CCOCC5)cc4)c4ncn(-c5ccsc5)c4n3)CC2)nc1,20,38*,0,0
Cc1ccc(NC(=O)CCN2CCC(C)CC2)cc1,12,10,-1,2.3*
CC(C)(C)NC(=O)NC(=O)COC(=O)c1ccc(Cl)c(S(N)(=O)=O)c1,-2,-4,0,0
N=C(N)c1ccc(N)cc1,-4,-12,1,0
COc1ccc(CCNC(=O)CCc2c(C)nc3nc(CN)nn3c2C)cc1OC,47,-8,-4,0
CCCNC(=O)c1cccc(Nc2ccc(N3CCOCC3)cc2)n1,-2,3,1,0
Nn1c(SCC(=O)c2ccc(O)cc2O)nnc1-c1cc(Cl)ccc1Cl,-5,42*,2,0
Cn1nc(-c2cccnc2)nc2c(=O)n(C)c(=O)nc1-2,9,97*,-6,0
CC(C)C(=O)NCC1CCC2(CCN(Cc3ccc(C#CC(C)(C)O)cc3)CC2)O1 (configuration not stated),-5,51*,0,0
CC(=O)c1cccc(-c2nc(NCCN(C(C)C)C(C)C)c3ncn(-c4ccccc4)c3n2)c1,-1,15,0,0
SMILES,MITF inh,TEAD-YAP block,GPR151 activ,FBW7 activator
Cc1ccc(OCC(=O)Nc2cccc(O)c2)cc1C,8,1,0,0
COC(=O)c1cc(CNC(=O)c2cn3ccccc3n2)cc(NC(=O)Cc2cscn2)c1,-9,0,-1,0
COc1cc(OC)cc(C(=O)NNC(=O)Nc2ccc(Cl)c(Cl)c2)c1,11,6,-2,0
Oc1ccc(O)c(Cc2nc3ccccc3s2)c1,2,53*,4,0
O=C(Nc1cc(C(=O)N2CCOCC2)ccc1N1CCCC1)c1cccs1,1,0,1,0
COc1ccc(C(=O)c2ccc(OC)c(N)c2)cc1N,-10,36*,0,0
CCC(Sc1nc2cc3c(cc2c(=O)n1CCCCCC(=O)NCc1ccc2c(c1)OCO2)OCO3)C(=O)NCc1ccco1 (configuration not stated),0,0,0,0
CC(C)n1cnc2c(NC3CCN(Cc4ccccc4)CC3)nc(N3CCCC3CO)nc21 (configuration not stated),10,36*,-1,0
O=C(Nc1ccc2c(c1)OCCO2)c1ccccc1O,12,56*,-6,0
Cc1cc(/C=C2\C(=O)NC(=S)N(c3ccc(F)cc3)C2=O)c(C)n1-c1cccnc1,110*,0,-2,0
CC1=NN(c2nc(-c3ccccc3)cs2)C(=O)C1C(c1ccccc1)C(C#N)C(N)=O (configuration not stated),24,76*,-1,1
Cc1ccc(C)c(NC(=O)CCCC(=O)O)c1,-6,3,1,0
